Shown are actives, neighbours in structure and some others; about 10% of the full set was active somewhere.
HP1b chromo inh: HP1-beta chromodomain-methylated histone interaction inhibition; Potency, µM (series often up to 114 µM), for the others: at the top dose activity change, negative = inhibition, most hits filed as inhibitors; P83916; AlphaScreen HP1-beta / biotin-H3K9me3 peptide binding; 390,000 compounds, 0.56% hits; AID 540317; note: nearly all actives have a fitted effect of over 70% in size
Target sequence (P83916 whole entry, looked up): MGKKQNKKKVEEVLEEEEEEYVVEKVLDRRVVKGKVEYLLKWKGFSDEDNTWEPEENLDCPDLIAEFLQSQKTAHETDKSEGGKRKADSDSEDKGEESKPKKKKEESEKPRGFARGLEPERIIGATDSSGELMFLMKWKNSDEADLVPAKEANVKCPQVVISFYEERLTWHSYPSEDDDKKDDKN
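Compound inhibition of the preformed complex between 50 nM HP1-beta and 50 nM biotinylated H3K9me3 peptide was read by AlphaScreen. Buffer was PBS pH 7.4 with 0.01% Tween-20. Incubations ran 30 min at room temperature, with 10 ug/mL donor/acceptor beads.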
GLS inh: blocks human kidney-isoform glutaminase activity. O94925. Potency, µM (highest dose often 45.5 µM), for the others: at the top dose activity change, negative = inhibition, usual class: inhibitors. AID 624170. 410,000 compounds, 0.21% hits. GLS enzymatic activity, qHTS titration; note: % is set by controls: 0 for no effect and ±100 for the full control effect
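Coupled fluorescence readout: glutamate oxidase/HRP/Amplex Red detect glutamate formed by hKGA from L-glutamine (1 mM solution added). Buffer 45 mM KH2PO4 pH 8.2, 0.02% Tween-20; reads at t0 and 30 min RT.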
G9a block: inhibitors of human histone lysine methyltransferase G9a | Q96KQ7 | G9a H3K9 monomethylation, AlphaScreen, 2 h | Potency, µM (top dose mostly 102 µM), for inactives: at the highest dose activity, negative = inhibition, usual class: inhibitors | 350,000 compounds, 8.8% hits | AID 504332; note: % is set by controls: 0 for no effect and ±100 for the full control effect; nearly all actives have a fitted effect of over 75% in size
Target sequence (Q96KQ7 913-1193 limits assumed): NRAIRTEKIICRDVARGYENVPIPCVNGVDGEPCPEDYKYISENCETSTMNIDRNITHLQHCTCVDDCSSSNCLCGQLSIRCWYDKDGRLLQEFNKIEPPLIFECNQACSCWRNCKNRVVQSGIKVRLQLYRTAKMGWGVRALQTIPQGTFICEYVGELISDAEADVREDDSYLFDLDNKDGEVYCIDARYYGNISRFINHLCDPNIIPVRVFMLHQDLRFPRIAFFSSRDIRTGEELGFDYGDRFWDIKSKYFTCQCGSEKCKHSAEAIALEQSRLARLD
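Compounds were preincubated with 20 nM G9a for 15 min, after which biotinylated H3K9 peptide (500 nM) and SAM (20 uM) started a 2 h room-temperature reaction. Monomethylated product was quantified by antibody-based AlphaScreen chemiluminescence.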
L3MBTL1 inh: blocks human L3MBTL1. Q9Y468. AlphaScreen L3MBTL1–H3K9me1 peptide binding. Potency, µM (doses to about 57.1 µM), for inactives: at the highest dose activity, negative = inhibition, usual class: inhibitors. 230,000 compounds, 0.66% hits. AID 485360; note: % is set by controls: 0 for no effect and ±100 for the full control effect; nearly all actives have a fitted effect of over 60% in size
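L3MBTL1 (50 nM) pre-complexed 30 min with biotinylated H3(1-15)K9me1 peptide (75 nM), then compounds added for 30 min at room temperature; AlphaScreen streptavidin donor/nickel chelate acceptor beads (10 ug/mL final) read after 30 min dark incubation.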
BAZ2B block: inhibitors of human BAZ2B bromodomain; Q9UIF8; AlphaScreen BAZ2B-H3K14Ac peptide displacement; Potency, µM (doses to about 114 µM), inactives show at the top dose activity change, negative = inhibition, most hits filed as inhibitors; 360,000 compounds, 4.4% hits; AID 504333; note: % is set by controls: 0 for no effect and ±100 for the full control effect; nearly all actives have a fitted effect of over 60% in size
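BAZ2B 50 nM plus b-H3(5-23)K14Ac 50 nM, PBS pH 7.4/0.01% Tween-20, 30 min RT; compound added (max 110 uM), 30 min RT; streptavidin donor/Ni-chelate acceptor beads 10 ug/mL final, 20 min dark; AlphaScreen read.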
JMJD2A Tudor: blocks the human JMJD2A Tudor domain; O75164; AlphaScreen JMJD2A-Tudor / H3K4me3 peptide binding; Potency, µM (top dose mostly 114 µM), without a hit: top-dose activity change, negative = inhibition, most hits filed as inhibitors; 390,000 compounds, 4.4% hits; AID 504339; note: % is set by controls: 0 for no effect and ±100 for the full control effect; nearly all actives have a fitted effect of over 50% in size
An asterisk follows results filed as active; ? = inconclusive; · = no result shown; [ ] = another dose, or the depositor's remark. Calls come from the whole dose curve; as a rule, active = well fitted curve in the direction sought with a large enough effect; inconclusive = small, poorly fitted or top-dose-only effect, or another doubt; inactive = no such curve, though single readings can be large; an effect the other way counts as inactive or inconclusive. Potency is the fitted concentration of half-maximal effect.

SMILES	HP1b chromo inh	GLS inh	G9a block	L3MBTL1 inh	BAZ2B block	JMJD2A Tudor
Cc1ccc(-n2c(C)cc(/C=N/NC(=O)c3ccncc3)c2C)cc1C	-16.0%	2.3%	50.1µM*	-24.3%	50.1µM*	?
CCOc1ccc(-n2c(SCc3ccc([N+](=O)[O-])cc3)nnc2-c2ccc(OC)cc2)cc1	?	-12.6%	8.91µM*	-4.9%	?	?
Cc1ccc(Nc2c(-c3c[nH]c4ccccc34)nc3ccccn23)cc1	?	16.4%	28.2µM*	·	17.8µM*	22.4µM*
CCOc1ccc(OCC)c(NC(=O)Cn2nc(CC)n3c(cc4sccc43)c2=O)c1	10.9%	-3.3%	-23.7%[59 µM]	·	-4.2%	-14.9%
COc1cc(NS(=O)(=O)c2cc3[nH]c(=O)[nH]c3cc2C)cc(OC)c1OC	18.2%[57 µM]	3.8%	14.8%[59 µM]	·	3.0%	-16.9%
O=C(Nn1cc(C(=O)Nc2ccc(F)cc2F)c2ccccc2c1=O)c1cnccn1	12.6%	-2.2%	0.794µM*	·	28.2µM*	35.5µM*
Cc1nn2c3c(cnc2c1-c1ccc(F)cc1)C(=O)CC(c1ccccc1)C3 (stereo not given)	46.2%	3.2%	20.7%[59 µM]	·	-10.6%	5.2%
O=C(CCCN1C(=O)CCC1=O)Nc1ccc(Br)cc1F	23.6%	-17.3%	16.8%	·	5.0%	-19.2%
COc1ccc(OCCn2ccnc2)cc1	33.4%	-7.7%	-9.2%[0.501 µM]	0.9%[2.29 µM]	-10.3%	4.3%
O=C(N=Nc1c(O)[nH]c2ccccc12)c1cc(-c2cccs2)[nH]n1	12.8%	2.4%	·	·	50.1µM*	-30.8%
COC(=O)c1cccc(/C=N/NC(N)=S)c1O	34.3%	21.0%	-0.9%	?	4.47µM*	?
Cc1ccc(-c2cc(C(=O)NCc3ccco3)c3ccccc3n2)o1	-22.2%	-11.8%	?	?	50.1µM*	50.1µM*
Cc1cccc(C(C)C)c1NC(=O)Cn1c(=O)oc2cc(S(=O)(=O)N3CCCC3)ccc21	29.9%	-3.5%	0.0%[59 µM]	·	0.8%	-10.1%
S=C(NCc1ccncc1)NC1CCCC1	20.3%	1.6%	50.1µM*	8.4%	-17.2%	-9.8%
CC(=O)Nc1cccc(NC(=O)Cc2csc(COc3cccc(C)c3)n2)c1	38.8%	2.6%	-3.4%[59 µM]	·	-9.3%	2.0%
CCOc1ccc(C(=O)Nc2nnc(S(=O)(=O)Nc3ccccc3)s2)cc1	25.5%	-1.8%	-21.5%[59 µM]	·	-20.5%	?
COc1ccc(C(=O)NN2CCOCC2)cc1[N+](=O)[O-]	18.4%	1.9%	·	·	3.7%	-3.5%
CCc1ccc(C(=O)NC(=S)Nc2ccc(N3CCOCC3)cc2)cc1	?	7.8%	6.31µM*	-28.8%	20µM*	?
O=Cc1ccc(OC(=O)C2CC(=O)N(c3ccc(F)cc3)C2)cc1 (stereo not given)	38.7%	-1.5%	50.1µM*	·	3.6%	-7.4%
Cc1ccc(OCC(=O)Nc2cccc(S(=O)(=O)N3CCCC3)c2)cc1C	·	2.6%	·	·	·	·
CCc1ccc(Nc2n[n+](-c3ccccc3)c(-c3c(Cl)cccc3Cl)s2)cc1	-4.9%	10.8%	14.1µM*	?	8.91µM*	15.8µM*
CC(C)(C)c1ccc(CNc2cc(N3CCOCC3)ccc2[N+](=O)[O-])cc1	?	3.3%	25.1µM*	-26.4%	?	?
COc1ccc(NC(=O)c2cc3c(=O)n(Cc4ccco4)ccc3nc2C)cc1	-8.5%	0.4%	6.6%[59 µM]	·	-14.0%	-26.0%
CCOC(=O)c1c(C)[nH]c(C)c1C(=O)COC(=O)c1cc2ccccc2cc1O	-14.8%	?	50.1µM*	-19.4%	?	?
COC(=O)c1ccc(NC(=O)CC2C(=O)N(c3cccc(OC)c3)C(=O)N2Cc2ccco2)cc1 (stereo not given)	-5.8%	-9.1%	?	·	-12.3%	-30.7%
SMILES	HP1b chromo inh	GLS inh	G9a block	L3MBTL1 inh	BAZ2B block	JMJD2A Tudor
Cc1ccc(S(=O)(=O)N(CC(=O)Nc2c(C)cccc2C)c2cccc(Cl)c2)cc1	7.2%	-6.3%	-2.9%[59 µM]	·	-20.4%	-11.2%
COc1cccc(CN2CCC(C(=O)N3CCN(c4ccccc4F)CC3)CC2)c1OC	?	17.1%	10µM*	10.7%	?	3.55µM*
CO[C@@]1(NC(=O)C2SC(=C(C(N)=O)C(=O)O)S2)C(=O)N2C(C(=O)O)=C(CSc3nnnn3C)CS[C@@H]21 (stereo not given in full)	-1.9%	15.9%	15.8µM*	7.94µM*	50.1µM*	25.1µM*
CCOC(=O)C(=NCCOC)NNc1cc(Cl)ccc1Cl	14.8%	13.6%	39.8µM*	-8.0%	?	?
COC(=O)c1c(NC(=O)C2CC2)sc2c1CCN(C(C)=O)C2	39.3%	-1.0%	44.7µM*	-2.4%	-0.2%	-10.6%
CCOc1ccccc1Nc1nc(-c2cccnc2)cs1	-23.5%	?	-14.7%[59 µM]	-5.7%	?	?
O=C(C[n+]1ccc(-c2cc(C(=O)Nc3cccc(C(F)(F)F)c3)c3ccccc3n2)cc1)c1cccc([N+](=O)[O-])c1	?	-7.6%	50.1µM*	?	·	-15.1%
Nc1nnc(SCC(=O)Nc2ccc(Cl)c(C(=O)O)c2)s1	25.9%	1.0%	-51.0%	·	1.9%	-8.9%
CCOC(=O)C(=NC(C)CC)NNc1ccc(Br)cc1 (stereo not given)	-11.0%	9.8%	12.6µM*	-6.6%	?	?
COc1ccc(NC(=O)c2c(NCc3ccc(N(C)C)cc3)sc3c2CCC3)cc1	?	-0.3%	11.2µM*	·	31.6µM*	56.2µM*
CCN(CC)c1ccc(/C=N\NC(N)=O)cc1	8.7%	12.2%	?	4.5%	-29.0%	-26.8%
CCc1ccc(OCC(=O)Nc2ccc(Cl)c(-c3nc4ncccc4o3)c2)cc1	38.5%	-10.1%	-3.3%[59 µM]	·	2.0%	-14.4%
Cc1ccc(C(=O)N/N=C\c2ccc(-c3ccc(Cl)cc3)o2)cn1	14.2%	-0.2%	0.6%	-8.5%	-17.8%	-18.9%
O=C(CSc1nc2nc(-c3cccs3)cc(C(F)(F)F)c2c(=O)[nH]1)Nc1c(F)c(F)c(F)c(F)c1F	28.0%	18.8%	-40.0%	9.5%	-20.8%	-11.0%
CCc1nc2oc(C(=O)c3ccccc3)c(N)c2c2c1COC(C)(C)C2	43.2%	-10.5%	?	4.4%	·	1.6%
COc1ccc(N2CCN(S(=O)(=O)c3cc(-c4cc(C)no4)ccc3C(C)C)CC2)cc1	29.0%	-1.1%	22.4µM*	·	10µM*	-4.9%
O=C(Nc1ccc(N2CCOCC2)c(Cl)c1)c1ccc(Br)o1	11.3%	4.3%	-50.3%[12.7 µM]	-7.1%	-0.2%	-12.0%
Cn1ccc(-c2cc(C(=O)O)c3ccccc3n2)n1	2.4%	0.8%	50.1µM*	9.6%	?	-12.0%
N#CN=c1snc(-c2ccccc2Cl)n1-c1ccccc1Cl	5.3%[57 µM]	·	·	·	·	-9.2%[57.1 µM]
O=C(Nc1nc2ccccc2s1)c1ccc(N2CCCCC2)c([N+](=O)[O-])c1	-26.0%	-0.5%	?	-21.8%	10µM*	?

Screening results: PubChem BioAssay, National Center for Advancing Translational Sciences (NCATS)
